Source: PubChem (National Center for Advancing Translational Sciences (NCATS))
Most compounds without a hit are left out; they make up all but 2.7% or so of the library.
GLP1R cytotox: cytotoxicity counter-screen for GLP-1 receptor inverse agonists; HEK293 cAMP-luciferase reporter cells, luminescence, 24 h; Potency, µM (titrated, usually from 38.3 µM), for inactives: top-dose activity change, negative = inhibition, usual class: inhibitors; hit rate 0.13% among 410,000; AID 624418;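 further: loss of luciferase light is scored as toxicity; on the % scale 0 is the no-effect control and ±100 the full control effect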
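Cells in DMEM/10% Nu serum/1% pen-strep, 1536-well format. Pre-incubated 12 h, dosed with 23 nL compound, incubated a further 24 h. Luciferase detection, 12 min at room temp, luminescence.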
Integrin act MD: activates integrin-mediated alleviation for muscular dystrophy; Potency, µM (top dose mostly 38.3 µM), for the others: at the highest dose activation, most hits filed as activators; AID 624291; alpha7betagal myoblasts, beta-gal FDG fluorescence, 48 h; hit rate 0.064% among 350,000;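 further: 100% = response of the positive control SU9516; nearly all actives have a fitted effect of over 60% in size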
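alpha7betagal+/- myoblasts (passage 13, 250/well) treated 48 h at 37C with compounds at 1:260 dilution of DMSO stock. Lysed, then beta-galactosidase activity read as FDG fluorescence (ex 480/em 540) after 30 min, with pre-read for autofluorescence.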
GLP-1R inv ag: inverse agonists of human GLP-1 receptor. P43220. Potency, µM (titrated, usually from 38.3 µM), inactives show at the highest dose activity change, negative = inhibition, usual class: inhibitors. HEK293 GLP-1R CRE-luciferase, luminescence, 24 h; GLP-1R form is constitutively active. hit rate 1.6% among 410,000; further: on the % scale 0 is the no-effect control and ±100 the full control effect; nearly all actives have a fitted effect of over 55% in size
Target sequence (P43220 whole entry, looked up): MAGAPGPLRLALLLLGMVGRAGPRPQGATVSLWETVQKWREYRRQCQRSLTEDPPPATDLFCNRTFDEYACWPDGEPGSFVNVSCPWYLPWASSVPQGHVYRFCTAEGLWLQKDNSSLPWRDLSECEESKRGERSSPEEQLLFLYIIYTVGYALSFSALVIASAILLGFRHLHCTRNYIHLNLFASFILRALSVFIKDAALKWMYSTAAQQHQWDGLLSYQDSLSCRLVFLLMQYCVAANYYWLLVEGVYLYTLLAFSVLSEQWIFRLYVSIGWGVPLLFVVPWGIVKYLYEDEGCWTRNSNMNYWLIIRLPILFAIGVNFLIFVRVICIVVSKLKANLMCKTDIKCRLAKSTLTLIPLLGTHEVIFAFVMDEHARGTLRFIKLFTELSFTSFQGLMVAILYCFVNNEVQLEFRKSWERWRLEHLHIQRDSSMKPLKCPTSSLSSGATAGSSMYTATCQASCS
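Stable HEK293 clone (constitutively active GLP-1R + cAMP-response luciferase); 200 cells/uL plated, 12 h pre-culture, compound 24 hr, 37 deg C/5% CO2; detection reagent 12 min RT; luminescence.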
GLP1R ag: agonists of human GLP-1 receptor; HEK293 GLP-1R CRE-luciferase, luminescence, 4-6 h; cells express a hypersensitive GLP-1R form; hit rate 0.007% among 380,000; Potency, µM (highest dose often 45.6 µM), for inactives: at the top dose activation, actives largely listed as activators; further: % of control where 0% means no effect
BRCA1 expr act: BRCA1 expression activation. MCF7-BRCA1-FFLuc reporter, luminescence, 48 h; response scale: scaled: vehicle 0%, 10 µM genistein 100%. Potency, µM (top dose mostly 46.1 µM), for the others: at the top dose activation, hits mostly activators. hit rate 1.1% among 380,000; further: nearly all actives have a fitted effect of over 80% in size
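MCF7-BRCA1-FFLuc, 2000 cells/well; 2 h attach, 37 °C/5% CO2; compound 48 h; luciferase substrate 15 min; luminescence end-point. Norm. to genistein 10 microM max activation and DMSO; concentration-response curves fitted.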
The depositor's hits bear a star; [ ] = remark or other dose. The call rests on the fitted dose curve; in most records, active means well fitted curve in the direction sought with a large enough effect; inconclusive means small, poorly fitted or top-dose-only effect, or another doubt; inactive means no such curve, though single readings can be large; an effect the other way counts as inactive or inconclusive. Potency means the concentration at half of the fitted maximal effect.

Screening CCS(=O)(=O)Nc1ccc(-c2cc(-c3ccccc3)c3cc(C)ccc3n2)cc1 returned GLP1R cytotox -11%, Integrin act MD 21%, GLP-1R inv ag 7.1µM*, GLP1R ag -3% and BRCA1 expr act -92%.
`COc1ccc(Nc2ncc(C(=O)N3CCN(c4cccc(Cl)c4)CC3)c3ccccc23)cc1` gave GLP1R cytotox 7%, GLP-1R inv ag 8.9µM*, GLP1R ag -2% and BRCA1 expr act -58%.
`CCC(C)Sc1ccc(-c2nc3ccc(C)cn3c2NCc2ccccc2)cc1OC` (stereo not given) gave GLP1R cytotox -25%, Integrin act MD -42%, GLP-1R inv ag 2.8µM*, GLP1R ag -4% and BRCA1 expr act -34%.
O=C(NCCc1csc(-c2ccc(F)cc2)n1)c1cccs1 was read as GLP1R cytotox -6% and GLP-1R inv ag inconclusive.
For COc1cc(C(=O)Nc2ccc3c(c2)OCCO3)ccc1OC(F)F the results were GLP1R cytotox 2%, Integrin act MD 11%[7.66 µM], GLP-1R inv ag 49%, GLP1R ag 5% and BRCA1 expr act 11µM*.
For O=C1OCCN1C(=O)[C@H]1[C@H](c2ccc([N+](=O)[O-])cc2)C(c2ccc(F)cc2)=NN1c1ccc(Br)cc1 the results were GLP1R cytotox -15%, Integrin act MD 11%, GLP-1R inv ag 10µM*, GLP1R ag -2% and BRCA1 expr act -37%.
c1ccc(COc2ccc(-c3cc4nc(NCCOc5ccccc5)ccn4n3)cc2)cc1 was read as GLP1R cytotox -2%, GLP-1R inv ag inconclusive, GLP1R ag -4% and BRCA1 expr act -2%.
`Cc1ccc(-c2nnc(Nc3ccc(Br)cc3)c3ccccc23)cc1S(=O)(=O)NCC1CCCO1` (stereo not given) gave GLP1R cytotox 0% and GLP-1R inv ag inconclusive.
For CCOC(=O)c1ccc(NC(=S)N(CCCN(CC)CC)Cc2ccco2)cc1 the results were GLP1R cytotox 3%, Integrin act MD inconclusive, GLP-1R inv ag inconclusive, GLP1R ag 11% and BRCA1 expr act -15%.
For COc1ccc2oc(C(=O)OCC(=O)N(C)Cc3ccccc3)c(C)c2c1 the results were GLP1R cytotox 18%, Integrin act MD 3%, GLP-1R inv ag inconclusive, GLP1R ag 7% and BRCA1 expr act -6%.
Screening O=C(NC1CCCC1)c1ccc(Cl)c(S(=O)(=O)N2CCOCC2)c1 returned GLP1R cytotox -8%, Integrin act MD 0%, GLP-1R inv ag 11%, GLP1R ag 9% and BRCA1 expr act 0%.
Screening O=C(NCc1ccc(F)cc1)C1CCN(S(=O)(=O)c2ccc(Br)s2)CC1 returned GLP1R cytotox -7%, Integrin act MD -38%, GLP-1R inv ag 10µM*, GLP1R ag 6% and BRCA1 expr act -22%.
`CC(C)(C)OC(=O)N1CCC(c2c(C(=O)Nc3cccc(C(F)(F)F)c3)cnn2-c2ccc(F)cc2F)CC1` gave GLP1R cytotox 4% and GLP-1R inv ag 5µM*.
Screening CCCCCCC[C@@H](C/C=C/CCC(=O)N(C)C/C(=C/Cl)C/C(=C\C(=O)N1C[C@H](O)CC1=O)OC)OC returned GLP1R cytotox -19%, Integrin act MD -35%, GLP-1R inv ag 11µM*, GLP1R ag 4% and BRCA1 expr act -11%.
Screening Cc1ccc(CO)cc1Nc1ncnc2onc(-c3ccc(F)cc3)c12 returned GLP1R cytotox 11% and GLP-1R inv ag 5%.
Screening COC(=O)c1cc(Cl)cc2c(C)c(C3(O)CCCCC3)[nH]c12 returned GLP1R cytotox 8%, Integrin act MD -15%, GLP-1R inv ag 7.1µM*, GLP1R ag 16% and BRCA1 expr act -55%.
c1ccc(Oc2cc(-c3ccccc3)ncn2)cc1 was read as GLP1R cytotox -18%, Integrin act MD 21%, GLP-1R inv ag 0%, GLP1R ag 4% and BRCA1 expr act 11µM*.
For CCOc1ccc(OCC)c(NC(=O)c2cnc3c(-c4ccccc4)c(C)nn3c2C)c1 the results were GLP1R cytotox -5% and GLP-1R inv ag 16%.
For NC(=O)C1CC(=O)N(c2ccc(OCc3ccc(Cl)c(Cl)c3)cc2)C1 (stereo not given) the results were GLP1R cytotox -8%, Integrin act MD -26%, GLP-1R inv ag -2%, GLP1R ag -2% and BRCA1 expr act 10µM*.
Screening O=C(Nc1nc(-c2ccc3c(c2)OCO3)cs1)C1CC1 returned GLP1R cytotox 2%, Integrin act MD 0%, GLP-1R inv ag inconclusive, GLP1R ag 5% and BRCA1 expr act 4.5µM*.
For COc1ccc(CCNC(=O)Cn2nc(C)n3c(cc4occc43)c2=O)cc1OC the results were GLP1R cytotox 2%, GLP-1R inv ag 10% and BRCA1 expr act 15%.
CCCC(=O)Nc1cc(C)c(NC(=O)c2ccco2)cn1 was read as GLP1R cytotox 0%, Integrin act MD 14%, GLP-1R inv ag 3%, GLP1R ag -2% and BRCA1 expr act 9%.
For COC(=O)N/N=C/c1cc(Cl)c(OCc2ccccc2F)c(OC)c1 the results were GLP1R cytotox -16%, Integrin act MD -25%, GLP-1R inv ag 10µM*, GLP1R ag 9% and BRCA1 expr act -2%.
O=C(Cc1cccs1)NCc1cccc(Br)c1 was read as GLP1R cytotox 5%, Integrin act MD 23%, GLP-1R inv ag -23%, GLP1R ag -9% and BRCA1 expr act 4µM*.
CCn1c2ccccc2c2cc(CN3CCN(Cc4cc(OC)c(O)c(OC)c4)CC3)ccc21 was read as GLP1R cytotox -1% and GLP-1R inv ag 11µM*.
`C/C(=N\NC(=S)NCCc1ccccc1)c1ccc(C#N)cc1` gave GLP1R cytotox -5%, Integrin act MD -22%, GLP-1R inv ag 1%, GLP1R ag 0% and BRCA1 expr act -29%.
`COc1ccc(NC(=O)c2cc(S(=O)(=O)NCCC3=CCCCC3)ccc2F)cc1` gave GLP1R cytotox -14% and GLP-1R inv ag inconclusive.
`COc1ccc(/[N+]([O-])=C/c2ccoc2)cc1` gave GLP1R cytotox -1%, Integrin act MD 9%, GLP-1R inv ag -8%, GLP1R ag 0% and BRCA1 expr act 11µM*.
C=CCSc1nncn1/N=C/c1ccc(OC)cc1 was read as GLP1R cytotox -8%, Integrin act MD 11%, GLP-1R inv ag -26%, GLP1R ag 1% and BRCA1 expr act 2.2µM*.
For Clc1cccc2c1Sc1ccccc1CC2N1CCNCC1 (stereo not given) the results were GLP1R cytotox inconclusive, Integrin act MD -43%, GLP-1R inv ag inconclusive, GLP1R ag 11% and BRCA1 expr act -79%.
